Source: PubChem BioAssay (Tox21)
Results filed as inconclusive are left out. Unmarked numbers belong to inactive results. Calls come from the whole dose curve.

Biological target: D(2) dopamine receptor (Homo sapiens) (UniProt P14416)
Assay: Dopamine D2 receptor (DRD2) small molecule agonists, cell-based qHTS assay (AID 1963594); note: nearly all actives have a fitted effect of over 35% in size
Details: HEK293-DRD2 cAMP HTRF, agonist mode, 30 min; series mostly up to 92.4 µM; activation: at the top concentration
Description: National Center for Advancing Translational Sciences [NCATS]
Division of Preclinical Innovation [DPI]
U.S. Environmental Protection Agency [EPA]
National Institutes of Environmental Health Sciences [NIEHS]
National Toxicology Program [NTP]
U.S. Food and Drug Administration [FDA]
DRD2 is the D2 subtype of the dopamine receptor, which is coupled to Gi subtype of G protein-coupled receptor. This G protein-coupled receptor inhibits adenylyl cyclase activity. The DRD2-HEK293 cell line stably expressing D2 dopamine receptor can be used for screening agonists and antagonists of interactions between D2 and its ligands. The Hek293-DRD2 cAMP assay is based on HTRF technology. It measures changes of cAMP accumulation in response to Gi coupled GPCR activation or inhibition.
Tox21 Assay Protocol Summary:
DRD2-Hek293 cells were dispensed at 600 cells/3uL/well in 1536-well white plates using a Multidrop Dispenser. After the assay plates were incubated at a 37 C/5% CO2 incubator for 24 h, 1 uL of Ro20-1724 at final concentration of 0.1 mM was transferred to the assay plate by a Flying Reagent Dispenser. Following Ro20-1724 addition, 23 nL of compound dissolved in DMSO, positive controls or DMSO only was added to the assay plates via Wako pintool station. The assay plates were incubated at room temperature for 10 min. Next, 1 uL of NKH477 at 200nM was added into the plates. After the assay plates were incubated at room temperature for an additional 30 min, 2.5 ul/well of cAMP-d2 and 2.5 ul/well of anti-cAMP-cryptate were added respectively into the assay plates using a Flying Reagent Dispenser. The plates were incubated at room temperature for 1 h. The fluorescence intensity in the plates was measured at 340 nm excitation and 665 & 620 nm emission by an Envision plate reader.
% is set by controls: 0 for no effect and ±100 for the full control effect.

Sequence of D(2) dopamine receptor (Homo sapiens) (P14416 whole entry, looked up): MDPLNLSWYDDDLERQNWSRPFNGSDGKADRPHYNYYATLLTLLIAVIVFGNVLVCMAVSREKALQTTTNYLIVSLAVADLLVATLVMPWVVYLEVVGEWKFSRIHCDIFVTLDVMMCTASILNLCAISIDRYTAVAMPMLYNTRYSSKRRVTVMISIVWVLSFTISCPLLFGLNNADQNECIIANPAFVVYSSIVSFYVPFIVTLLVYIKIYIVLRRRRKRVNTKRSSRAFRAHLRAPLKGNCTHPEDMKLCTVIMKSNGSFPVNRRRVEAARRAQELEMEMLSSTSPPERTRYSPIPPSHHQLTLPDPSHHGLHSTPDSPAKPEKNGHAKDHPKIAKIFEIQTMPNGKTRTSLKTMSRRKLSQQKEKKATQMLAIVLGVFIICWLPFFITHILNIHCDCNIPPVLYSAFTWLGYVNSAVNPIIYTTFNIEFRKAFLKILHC

| SMILES | activation |
| --- | --- |
| CC(CCl)OC(C)CCl (stereo not given) | 0.352% |
| Cc1occc1C(=O)Nc1ccc(C(=O)N2CCC(F)(F)/C(=C\C(=O)N3CCC(N4CCCCC4)CC3)c3ccccc32)cc1 | -6.76% [at 42.5 µM] |
| CCOC(=O)COc1cc(-n2ncc(C(F)(F)F)c(C)c2=O)c(F)cc1Cl | 2.11% |
| Cn1c(=O)[nH]c2ncn(C)c2c1=O | 1.99% |
| CC(C)(Sc1cc(C(C)(C)C)c(O)c(C(C)(C)C)c1)Sc1cc(C(C)(C)C)c(O)c(C(C)(C)C)c1 | -1.51% [at 42.5 µM] |
| C=CCOc1c(Br)cc(C(C)(C)c2cc(Br)c(OCC=C)c(Br)c2)cc1Br | -0.639% [at 42.5 µM] |
| COC(=O)CC#N | -6.69% |
| CC(C)OCC1CO1 (stereo not given) | 2.97% |
| CO[Si](CCCS)(OC)OC | -3.17% |
| Cc1ccc(C)c(N)c1 | -0.135% |
| CCCCCCCCC1CO1 (stereo not given) | 1.78% |
| CCCCOCCOC(=O)c1cccnc1 | -2.99% [at 42.5 µM] |
| COCCc1ccccn1 | -5.43% [at 42.5 µM] |
| CCNC(=O)NCCCOc1cccc(CN2CCCCC2)c1 | -11.8% [at 42.5 µM] |
| O=C(OCC(O)CO)c1ccccc1Nc1ccnc2c(C(F)(F)F)cccc12 (stereo not given) | 5.73% [at 42.5 µM] |
| C/C(=C(\CCOP(=O)(O)O)SC(=O)c1ccccc1)N(C=O)Cc1cnc(C)nc1N | 3.76% [at 8.39 µM] |
| NC(=O)c1ccncc1 | 2.29% |
| CC(C(=O)O)c1ccc(/C=C2\CCCCC2=O)cc1 (stereo not given) | -9.08% [at 42.5 µM] |
| CSSc1ccoc1C | 0.0937% |
| CC1OCCC1=O (stereo not given) | 7.26% |

| SMILES | activation |
| --- | --- |
| COc1cc(C(=O)NS(=O)(=O)c2ccccc2C)ccc1Cc1cn(C)c2ccc(NC(=O)OC3CCCC3)cc12 | 5.97% [at 42.5 µM] |
| CCCCOc1cc(C(=O)NCCN(CC)CC)c2ccccc2n1 | -1.39% [at 42.5 µM] |
| O=NN(CCCl)C(=O)NCCCl | 11.4% [at 42.5 µM] |
| Nc1ccccc1O | 1.11% |
| C1CC(COCC2CO2)CCC1COCC1CO1 (stereo not given) | -7.23% |
| NC(=O)C1(N2CCCCC2)CCN(CCCC(=O)c2ccc(F)cc2)CC1 | -10.9% [at 42.5 µM] |
| CC(C)(c1ccc(Oc2ccc3c(c2)C(=O)OC3=O)cc1)c1ccc(Oc2ccc3c(c2)C(=O)OC3=O)cc1 | 1.16% |
| CCCCCCCCCCCCCC[n+]1ccccc1 | 0.638% |
| O=C(O)Cc1c(Cl)ccc(Cl)c1Cl | 2.48% |
| CC1CCCO1 (stereo not given) | -1.49% |
| CCCCCCCCCC=O | -2.62% |
| CO[C@H]1O[C@H](CO)[C@@H](O)[C@H](O)[C@H]1O | -0.874% |
| CCOC(=O)OC(C)OC1=C(C(=O)Nc2ccccn2)N(C)S(=O)(=O)c2ccccc21 (stereo not given) | -2.67% [at 42.5 µM] |
| CC(C)(C(=O)c1cccnc1)c1cccnc1 | 3.53% [at 42.5 µM] |
| CCN(CC)C(C)CN1c2ccccc2Sc2ccccc21 (stereo not given) | 0.134% [at 42.5 µM] |
| CCOC(=O)Cc1cccc2ccccc12 | -10.5% |
| Nc1ccc(Cl)cc1[N+](=O)[O-] | -1.4% |
| CCc1ccc(C(=O)C(C)CN2CCCCC2)cc1 (stereo not given) | -16.4% [at 42.5 µM] |
| C=CC(C)(CCC=C(C)C)OC(=O)C(C)C (stereo not given) | -1.41% |
| CN(C(=O)CCCOc1ccc2[nH]c(=O)ccc2c1)C1CCCCC1 | -1.2% [at 42.5 µM] |
